In PubChem BioAssay AID652048 (National Center for Advancing Translational Sciences (NCATS), 2013):
Values joined by “and” are separate entries in the source; they are usually repeats but may differ in a detail not shown here. Equal entries are not always repeated. Among all 410,000 compounds or so, about 2,400 (0.59%) were called active. For the sample, actives were picked, then their nearest neighbours and some compounds at random. Values without a mark were called inactive. No stated cut-off is given here; in the data, active means max activation above about 30%; inactive means the rest.
Further: 0% is about no effect.

What follows are compounds tested against D(3) dopamine receptor (Homo sapiens) (UniProt P35462) (assay: qHTS of D3 Dopamine Receptor Agonist: qHTS). Settings: D3R DiscoveRx beta-arrestin cells, luminescence, 90 min; active compounds read high.
Sequence of D(3) dopamine receptor (Homo sapiens) (P35462 whole entry, looked up): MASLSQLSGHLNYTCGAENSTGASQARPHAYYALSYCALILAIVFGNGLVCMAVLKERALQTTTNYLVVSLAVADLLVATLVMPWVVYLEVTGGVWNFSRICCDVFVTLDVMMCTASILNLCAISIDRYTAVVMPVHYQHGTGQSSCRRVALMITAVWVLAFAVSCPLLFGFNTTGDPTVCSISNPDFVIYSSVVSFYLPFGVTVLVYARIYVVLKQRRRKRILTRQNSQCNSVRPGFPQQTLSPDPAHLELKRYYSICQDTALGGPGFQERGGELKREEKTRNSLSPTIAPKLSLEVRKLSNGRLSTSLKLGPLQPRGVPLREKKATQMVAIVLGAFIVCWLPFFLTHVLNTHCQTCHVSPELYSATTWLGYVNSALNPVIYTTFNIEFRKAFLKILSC
Description: D3 DARs represent a very important target for the treatment of several neuropsychiatric disorders. Indeed, one of the most promising therapeutic applications for the D3 DAR is in the area of addiction and related disorders. […] These findings have been observed with a number of addictive substances including cocaine, amphetamine, nicotine, and alcohol. […] Antagonism of the D3 DAR may also be therapeutic in the treatment of schizophrenia or psychosis. […] Since the D3 DAR is expressed in areas of the CNS associated with the control of mood and emotion, it has been hypothesized that selective antagonism of the D3 DAR may be effective in treating psychosis without inducing the motor side effects typically seen with D2 DAR antagonists.
This part of the project aims to discover novel agonist.
NIH Chemical Genomics Center [NCGC]
NIH Molecular Libraries Probe Centers Network [MLPCN]
Assay Submitter (PI): David Sibley, NINDS
Freshly passaged cells are plated in 1536 well white, solid bottom plates at a density of 1500 cells/well in 3microl of complete media. After an overnight incubation at 37 degrees C in 5% CO2, cells are loaded with 23nl of test compound from the compound library (as well as dopamine controls) using a 1536 pintool and incubated at 37 degrees C for 90 minutes. Two microliters of DiscoveRx reagent is then added to all cells, and they are incubated for an additional 30 - 60 minutes at room temperature. Following incubation, luminescence is measured on a ViewLux CCD-based luminometer reader using a 20 sec exposure time.
In the case of `O=c1[nH]c(CN2CC=C(c3ccccc3)CC2)nc2scc(-c3cccs3)c12`, the max activation was 53.9% (active). For `O=S(=O)(O)C(F)(F)C(F)(F)C(F)(F)C(F)(F)F`, the max activation was -6.51%. `COC1C(O)C(C)OC(OC2CCC3(C=O)C(CCC4C3CCC3(C)C(C5=CC(=O)OC5)CCC43O)C2)C1O` (stereo not given) gave a max activation of 1.37%. With `C[C@]12CC[C@H](O)C[C@H]1CC[C@@H]1C2CC[C@]2(C)[C@@H](C3=CC(=O)OC3)[C@@H](O)C[C@]12O` (stereo not given in full) the max activation was 51.5% (active). Compound `C#C[C@]1(OC(=O)CCCCCC)CC[C@H]2[C@@H]3CCC4=CC(=O)CC[C@@H]4[C@H]3CC[C@@]21C` has a max activation of 26.4%. Work on `O=P1(N(CCCl)CCCl)NC(OO)CCO1` (stereo not given) yielded a max activation of 1.75%. `COc1cc(C[C@H](C)N)c(OC)cc1Br` was tested, and the max activation was -14.5%. `COC12CC[C@@]3(C[C@@H]1C(C)(O)C(C)(C)C)[C@H]1Cc4ccc(O)c5c4[C@@]3(CCN1CC1CC1)[C@H]2O5` (stereo not given in full) showed a max activation of 6.77%. With `CCCCC1C(=O)NC(=O)N(C2CCCCC2)C1=O` (stereo not given) the max activation was -3.28%. For `O=C1C[C@@H]2OCC=C3CN4CC[C@]56c7ccccc7N1[C@H]5[C@H]2[C@H]3C[C@H]46` (tested in a mixture with another compound), the max activation was 11.4% and 8.18%.
